# E coli growth-1 – blocks Escherichia coli growth | OD600, 23 h; stronger effect = lower value | OD600 absorbance (test concentration not listed) | 0.21% of 330,000 active | AID 1053175;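 active = OD600 absorbance below the run mean of sample wells minus 3.6 SD, in any replicate, cut at about 0.56 in these data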
# Tat export inh – inhibitors of E. coli Tat protein transport; E. coli MC4100 TorA-mCherry Tat export, fluorescence; 0.036% of 340,000 active; inhibition, % at 10 µM;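 active = mean replicate inhibition at least 50% and at least half of replicates individually reaching 50%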;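 note: exported cargo escapes ClpAP degradation while cytoplasmic cargo is degraded and loses fluorescence; 0% = median of neutral control wells and 100% = median of NaSCN control wells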
# AddAB inh – less growth of phage-infected E. coli with AddAB; E. coli expressing H. pylori AddAB, absorbance growth; 0.29% of 330,000 active; inhibition, % at 11.9 µM; AID 435030; in the data active = inhibition above about 12%;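 note: 0% = vehicle wells of infected cells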
# E coli growth-2 – counter-screen for AddAB inhibitors: E. coli growth inhibition. E. coli V3065 growth, OD600 absorbance, 18 h. inhibition, % at 11.9 µM. 0.27% of 330,000 active. AID 449728;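 active = inhibition above the campaign's mean inhibition across all tested compounds plus 3 SD, cut at about 9.9% in these data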;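 note: uninfected addAB+ strain grown without phage in ampicillin broth; 0% = DMSO wells and 100% = ciprofloxacin 0.95 µg/ml wells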
# phage Ecoli inh – E. coli growth loss with phage present; growth absorbance; inhibition, % at 11.9 µM; 0.26% of 360,000 active; in the data active = inhibition above about 11%
# AI-2 QS modul – modulates the Vibrio harveyi AI-2 quorum sensing system; Vibrio harveyi JMH597 AI-2 luminescence/OD600 ratio, 9 h; stronger effect = lower value; strain lacks LuxN and CqsS sensors; 0 = neutral-control median; activity change, % at 7.5 µM; 0.4% of 300,000 active; in the data active = activity change below about -75%, passing the limit was not always enough;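 note: luminescence divided by OD600 gain over 9 h not by final OD600 alone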
# * marks the source's active call; other numbers are inactive results; ? = inconclusive; . = no result given. Compounds with a hit are over-represented: about 0.79% of the library has one in this group of screens.
SMILES,E coli growth-1,Tat export inh,AddAB inh,E coli growth-2,phage Ecoli inh,AI-2 QS modul
Cc1cccc(C(NC(=O)OC(C)(C)C)C(=O)OC(C)(C)C)c1 (configuration not stated),0.649,.,.,.,.,.
O=C(OCn1ncc(Br)c(Br)c1=O)c1ccccc1Cl,0.654,-15.6,-1.2,-2.8,.,-72.0
CCCOc1ccc(C(=O)NNC(=S)NC(=O)CC)cc1,0.404*,-29.4,-2.4,-1.2,3.9,20.0
COc1ccc([N+](=O)[O-])c(S(=O)(=O)c2ccc(Cl)cc2)n1,0.616,1.1,4.2,3.5,-0.2,-145.0*
COc1ccc(C(=O)O/N=C(\N)Cc2ccc(Cl)cc2)cc1OC,.,-10.5,1.5,-0.1,2.5,26.0
Cc1ccc(Sc2ccc(N)cc2C#N)cc1,0.692,-3.5,5.5,3.2,1.2,-81.3*
COC1C=CO[C@@]2(C)Oc3c(C)c(O)c4c(O)c(c(C=NN5CCN(C)CC5)c(O)c4c3C2=O)NC(=O)C(C)=CC=CC(C)C(O)C(C)C(O)C(C)C(OC(C)=O)C1C (some centres not stated),0.074*,.,.,.,.,.
Nc1nc(SCC(=O)Nc2ncc(C(F)(F)F)cc2Cl)n[nH]1,0.708,-10.5,8.8,11.8*,2.0,16.7
Cc1nnc(SCC2=C(C(=O)O)N3C(=O)C(NC(=O)COc4ccccc4)C3SC2)s1 (configuration not stated),0.497*,-2.7,.,.,3.6,.
COC(=O)c1ccc(COc2ncnc3c(Cl)cc(Cl)cc23)o1,0.73,0.1,-1.6,-1.6,0.8,-78.6*
NC(=NOC(=O)Nc1ccccc1)c1ncc([N+](=O)[O-])s1,0.647,.,.,.,.,.
CC(=O)NC(=S)NNC(=O)CCc1ccccc1,0.538,-7.8,-0.5,0.5,-3.5,?
O=C(CCCN1C(=O)S/C(=C\c2ccccc2)C1=O)NNC(=O)c1ccccc1O,.,-5.4,9.1,5.1,10.3,11.7
S=C(NCc1ccccc1)NCc1cccc(CNC(=S)NCc2ccccc2)c1,0.724,-4.0,10.0,10.3*,7.4,11.2
O=[N+]([O-])c1ccc(N/N=C/c2cccc(O)c2)cc1,.,4.7,-0.7,-0.5,-1.7,-85.9*
CN1CC(=O)N(CC(=O)Nc2ccc(SC(F)F)cc2)C1=O,0.678,4.8,-1.2,0.1,2.5,-86.5*
O=C(Cc1cccs1)NNC(=S)NC(=O)c1ccco1,0.315*,-4.9,-5.0,-4.6,2.2,-83.8*
COc1cccc2c1O/C(=N\O)C(C(=O)Nc1ccc(C)cc1)C2 (configuration not stated),.,0.0,3.8,3.4,4.8,-88.6*
CC12CCC(C(=O)N(CSC(=S)N/N=C\c3ccccc3Cl)C1=O)C2(C)C (configuration not stated),.,2.5,4.1,10.7*,4.8,68.1
CC(=NNc1nc(C)c(C)s1)c1ccc([N+](=O)[O-])cc1,0.648,.,.,.,.,.
O=C(NCc1nc2ccccc2[nH]1)c1cccc(S(=O)(=O)N2CCCC2)c1,0.664,-9.8,9.6,10.1*,7.6,10.6
O=C(NN=Cc1ccco1)Nc1ccccc1,0.642,.,.,.,.,.
CS(=O)(=O)NC1c2cccc3cccc(c23)C1Sc1nncn1N=Cc1ccco1 (configuration not stated),0.703,.,.,.,.,.
Cc1ccc(Sc2ncccc2C(=O)O)cc1,0.683,2.9,6.4,0.8,0.6,-79.6*
Cc1cccc(NC(c2ccc(O)cc2)c2ccc3ccc(C)nc3c2O)n1 (configuration not stated),0.695,-3.8,3.3,-1.1,6.4,3.1
SMILES,E coli growth-1,Tat export inh,AddAB inh,E coli growth-2,phage Ecoli inh,AI-2 QS modul
O=C(Nc1nc(-c2ccccn2)cs1)c1ccc(Br)s1,0.712,-7.4,-4.0,-5.9,-3.0,-95.1*
COC(=O)c1cnn(-c2cc(Oc3cccc(C)c3)ncn2)c1N,0.672,6.3,3.9,2.7,3.6,-87.6*
O=C(NN=Cc1ccc(Cl)cc1)C1CC12CCC2 (configuration not stated),0.677,.,.,.,.,.
O=C(NC(=S)NNC(=O)c1cnccn1)c1ccc(F)cc1,0.405*,5.1,5.3,3.1,3.0,-89.4*
CN(C)C1=NCC(Cc2ccccc2)N1CC1CCCCCC1 (configuration not stated),0.659,.,.,.,.,.
CC(O)c1nc2ccccc2n1CC(=O)Nc1ccc2c(c1)OCCO2 (configuration not stated),0.749,-8.5,1.7,0.1,1.1,10.0

# From PubChem
